# Shown are actives, neighbours in structure and some others; about 0.92% of the full set was active somewhere.
# Mtb UGM inh: Mtb UDP-galactopyranose mutase inhibition; purified UGM, fluorescence polarization probe displacement; inhibition, % at 10 µM; AID 504406; actives 0.06% (n = 320,000); P9WIQ1; in the data active = inhibition above about 10%, passing the limit was not always enough; inconclusive = no clear call, values can overlap the other calls
# Target sequence (P9WIQ1 whole entry, looked up): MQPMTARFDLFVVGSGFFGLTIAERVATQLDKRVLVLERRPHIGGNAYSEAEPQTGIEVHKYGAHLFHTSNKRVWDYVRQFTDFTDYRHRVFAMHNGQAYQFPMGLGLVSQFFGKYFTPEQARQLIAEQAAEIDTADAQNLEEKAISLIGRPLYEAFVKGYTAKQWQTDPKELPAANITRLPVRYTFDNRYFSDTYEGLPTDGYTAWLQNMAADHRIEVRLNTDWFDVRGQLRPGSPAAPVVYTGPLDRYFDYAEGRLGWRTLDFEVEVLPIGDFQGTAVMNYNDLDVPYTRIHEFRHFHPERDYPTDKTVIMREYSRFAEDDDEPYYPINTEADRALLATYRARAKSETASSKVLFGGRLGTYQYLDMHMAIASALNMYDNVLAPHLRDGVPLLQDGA
# Mtb hypoxia inh: inhibitors of hypoxia-regulated fluorescent reporter in Mycobacterium tuberculosis; M. tuberculosis hypoxia-regulated fluorescent reporter, fluorescence; fluorescence inhibition, % (no concentration beside the values); actives 0.1% (n = 300,000); AID 1159583; in the data active = fluorescence inhibition mostly above about 23%, no sharp cut-off; inactive = mostly below about 17%
# Rv3671c protease: inhibitors of M. tuberculosis serine protease Rv3671c; inhibition, % at 5.96 µM; actives 0.048% (n = 320,000); in the data active = inhibition above about 38%;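 also: extracellular domain of Rv3671c used as enzyme; 0% = enzyme with DMSO and 100% = no enzyme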
# FadD28 binding: blocks FadD28 binding to the bisubstrate probe. actives 0.22% (n = 360,000). AID 588549. inhibition, % at 12.5 µM. fluorescence polarization; in the data active = inhibition above about 8.5%, passing the limit was not always enough; inconclusive = no clear call, values can overlap the other calls
# RecA intein inh: Mtb RecA intein splicing inhibition; P9WHJ3; cell-free RecA intein splicing, fluorescence; inhibition, % (concentration not given with the values); actives 0.75% (n = 290,000); AID 2221; in the data active = inhibition above about 30%; inconclusive = no clear call, values can overlap the other calls;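 also: 0% = vehicle wells and 100% = reference inhibitor control wells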
# * marks the source's active call; other numbers are inactive results; i = inactive; ? = inconclusive; nt = not tested or not shown.
SMILES,Mtb UGM inh,Mtb hypoxia inh,Rv3671c protease,FadD28 binding,RecA intein inh
CCOC(=O)c1c(NC(=O)CSc2nnc(-c3c[nH]c4ccccc34)n2C)sc2c1CCCC2,-2,7,0,3,0
O=[N+]([O-])c1c(Nc2cccc(O)c2)cc(Cl)c2nonc12,2,nt,9,0,-5
C#CCOCCOCCOCCNc1nc(N2CCN(C(=O)C(C(C)CC)n3cc(C(N)CO)nn3)CC2)nc(N2CCN(C(=O)C(C(C)CC)n3cc(C(N)CC(C)C)nn3)CC2)n1 (stereo not given),nt,9,nt,nt,nt
O=C(Nc1ccc(F)cc1)c1nn(-c2ccccc2)c(=O)cc1Cl,nt,2,nt,-2,31*
CN(C)c1ccc(Cc2cc3c(O)ccc(O)c3cc(Cc3ccc(N(C)C)cc3)c2=O)cc1,nt,nt,nt,11*,nt
Cc1ccc(-n2nc(C)c(NC(=O)CCl)c2C)cc1C,1,nt,1,-3,42*
CC(=O)Nc1ccc(N=C(C2=C(O)c3ccccc3C2=O)c2ccccc2)cc1,-1,-4,-13,14*,7
Oc1c(N=Nc2ccc(F)cc2)ccc2ccccc12,1,nt,-12,-1,26
Cc1cccc(CSC(Nc2ccc(F)cc2)=C(C#N)C#N)c1,0,5,2,-4,53*
CC(=O)OCCn1c2nc(=O)[nH]c(=O)c-2nc2cc(C)c(C)cc21,108*,-56,nt,2,i
O=C(C1CCC(C(=O)N2CCc3ccccc32)CC1)N1CCc2ccccc21 (stereo not given),1,nt,-8,-1,-1
COc1ccc2nc3ccccc3nc2c1NC(=O)c1ccc(Cl)cc1Cl,37*,-9,5,0,-29
O=C(COC(=O)c1cccc2c1C(=O)c1ccccc1C2=O)NC1CCCCC1,0,-14,0,0,2
O=C(Nc1ccc(C(=O)O)cc1)C(=Cc1ccc2c(c1)OCO2)NC(=O)c1ccc(Br)cc1,nt,14,nt,nt,nt
CC(CCc1oc2ccc(Cl)cc2c1-c1ccc(C)o1)=NO,nt,6,nt,nt,nt
COc1cc(/C=C2/C(=O)NN(c3ccc(C)c(Cl)c3)C2=O)cc([N+](=O)[O-])c1O,1,5,nt,30*,-2
CCC(C)Sc1ccc(C2N[C@@](Cc3ccccc3)(C(=O)OC)C3C(=O)N(CC)C(=O)C23)cc1OC (stereo not given in full),nt,-2,nt,nt,nt
O=C(O)c1ccccc1NC(c1ccccc1)c1ccc(Cl)cc1 (stereo not given),4,nt,-3,12*,12
C[C@@H]1CC=C[C@H]2[C@H]1C(=O)N(Cc1ccccc1)[C@H]2c1ccc(F)c(Br)c1,nt,nt,nt,nt,32*
COc1cc2cc3c(N)c(C(=O)NCc4ccco4)sc3nc2cc1OC,-3,nt,0,1,-4
S=C(NCCc1ccccc1)NN=Cc1c(Cl)cccc1Cl,nt,-1,nt,nt,nt
CC(C)CCn1c(N)c(C(=O)NCc2cccs2)c2nc3ccccc3nc21,-2,1,-3,0,88*
O=C(NN=Cc1ccc(Cl)cc1Cl)c1cccc(F)c1,nt,4,nt,nt,nt
Cn1c(-c2ccccc2)cc2ccccc21,0,10,3,-1,-3
O=C(CN1CCN(Cc2ccc(Cl)cc2)CC1)NN=Cc1c[nH]c2ccccc12,nt,-2,nt,nt,nt
SMILES,Mtb UGM inh,Mtb hypoxia inh,Rv3671c protease,FadD28 binding,RecA intein inh
COC(=O)[C@@]1(Cc2ccc(OC)cc2)C2C(=CC(=O)C2CC(=O)C(=O)N2CCCC2)CN1C(=O)c1ccccc1 (stereo not given in full),nt,3,nt,nt,nt
Cc1[nH]n(C(C)(C)C)c(=O)c1Sc1ccccc1,-1,6,-3,-3,50*
CC(C)S(=O)(=O)c1nsc2nc(=O)c(/C=C3\C=Nc4ccccc43)c(N)n12,1,20,-12,30*,-20
CCCCN(C(=O)c1ccco1)c1c(N)n(CCC)c(=O)[nH]c1=O,2,28*,1,-3,nt
O=C(CCl)N=c1sccn1Cc1ccccc1Cl,2,nt,12,-2,19
O=C(CCl)Nc1cn(-c2ccccc2)nc1-c1ccc(F)cc1,0,nt,5,0,46*
Cc1cc2oc(=O)cc(-c3cc4ccccc4o3)c2cc1O,2,1,-65,1,-4
CCC(CCC=C(C)C)C(=O)N(Cc1ccccc1)c1ccccc1 (stereo not given),nt,2,nt,nt,nt
C[C@H](CO)N1C[C@H](C)[C@@H](CN(C)S(=O)(=O)c2cccs2)Oc2ccc(NC(=O)Nc3ccccc3)cc2C1=O,3,-9,-18,0,nt
CCC(=O)Nc1c(C)nn(-c2ccc(C)c(C)c2)c1C,2,-9,0,-1,-4
COc1ccc(Cn2c(O)c(/C=N/NC(=O)c3cccnc3)c3ccccc3c2=O)cc1,nt,2,nt,14*,-13

# Screens: PubChem BioAssay, several laboratories
